High-throughput results (PubChem BioAssay)
A selection: hits, their analogues and other compounds. The true share with any hit is near 4.3%.
uPA surface inh: qHTS for Inhibitors of Cell Surface uPA Generation; actives 0.31% (n = 330,000); AID 540303, 2011; cell surface uPA generation assay, qHTS; Potency, µM (doses to about 38.3 µM), most hits filed as inhibitors; active = well fitted inhibition curve with a large enough effect; inconclusive = small, poorly fitted or top-dose-only effect; inactive = no such curve, though single readings can be large or run the other way; tested in mouse RAW 264.7 cells; note: nearly all actives have a fitted effect of over 55% in size
MCF10A rereplic: A quantitative high throughput screen for small molecules that induce DNA re-replication in MCF 10a normal breast cells; MCF 10A DNA re-replication, Hoechst nuclear intensity, 48 h; Potency, µM (top dose mostly 46.1 µM), actives largely listed as activators; actives 2.9% (n = 350,000); note: nearly all actives have a fitted effect of over 50% in size
SW480 rereplic: A quantitative high throughput screen for small molecules that induce DNA re-replication in SW480 colon adenocarcinoma cells. SW480 DNA re-replication, Hoechst DNA content imaging, 48 h. Potency, µM (titrated, usually from 46.1 µM), most hits filed as activators. actives 1.8% (n = 340,000). AID 624297, 2012; note: nearly all actives have a fitted effect of over 55% in size
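Per well, 250 cells were exposed to pinned compound for 48 hr. Nuclear DNA was visualised with Hoechst (40 min, 37 C) and total object intensity recorded by fluorescence scanning.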
Giardia kill: Small Molecules that selectively kill Giardia lamblia: qHTS | Giardia lamblia trophozoite viability | activity change, % at 7.66 µM, hits read low | actives 0.15% (n = 340,000) | AID 540267, 2011; in the data active = activity change below about -80%; inconclusive = between about -30% and that limit;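 note: parasites exposed to compound for two days anaerobically before the ATP read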
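Trophozoite viability was measured as ATP-dependent luminescence, read 15-30 min after reagent addition. Before that, parasites at 100 cells/well were exposed to compounds for 48 h, anaerobically, at 37 deg C.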
Of the large screens only hits and unclear results are named; the others gave an inactive call. Unless noted, calls come from the whole dose curve; as a rule, active = well fitted activation curve with a large enough effect; inconclusive = small, poorly fitted or top-dose-only effect; inactive = no such curve, though single readings can be large or run the other way.

COc1ccc(C2/C=C\CN(CC3CCCCC3)C(Cc3ccccc3)C(=O)N2Cc2ccc(F)cc2)cc1 (centres undefined)	none (no result: uPA surface inh, MCF10A rereplic, SW480 rereplic)
Cc1ccc(NC(=O)Nc2ccc(F)cc2)cc1Cl	SW480 rereplic inconclusive
Cc1ccc(NC2=C/C(=N\S(=O)(=O)c3cccs3)c3ccccc3C2=O)c(C)c1	MCF10A rereplic 6.51µM, SW480 rereplic 6.51µM
Cc1ccc(CNc2ncnc3c2cnn3-c2ccccc2)cc1	none
Cn1c(SCCOc2ccccc2Cl)nnc1-c1cccs1	none (no result: uPA surface inh)
COc1ccc(OC)c(Nc2cc3ccccc3c(=O)[nH]2)c1	uPA surface inh inconclusive, MCF10A rereplic 16µM, SW480 rereplic 21µM
COc1ccc(/C=N/n2c(=O)[nH]c3c([nH]c4ccc(C)cc43)c2=O)cc1CN1CCOCC1	none
Cc1ccc(C(=O)N2[C@@H]3CN(C)C(=O)[C@@]2(C)[C@H]2C(=O)N(C)C(=O)[C@@H]32)cc1	none
COc1cc2c(cc1OC)C(c1ccc(SC)cc1)CC(=O)N2 (centres undefined)	MCF10A rereplic 4.61µM
COc1ccc(-n2ncc3c(N4CCCCC4)ncnc32)cc1	uPA surface inh 1.3µM, Giardia kill -82
O=C1OCCN1C(=O)[C@H]1[C@H](c2ccc(F)cc2)C(c2ccccc2)=NN1c1ccccc1	MCF10A rereplic 5.2µM, SW480 rereplic 21µM
CCN(CC)c1nc(-c2ccc(Cl)cc2)cc(C(F)(F)F)c1C#N	MCF10A rereplic 1.16µM, SW480 rereplic inconclusive
O=c1c2c3c(sc2n(CCN2CCCCC2)c(=O)n1Cc1ccco1)CCCCC3	MCF10A rereplic 13µM, SW480 rereplic inconclusive (no result: uPA surface inh)
CNC(=O)/C(C#N)=C/c1c(N2CC(C)OC(C)C2)nc2ccccn2c1=O (centres undefined)	MCF10A rereplic 7.31µM, SW480 rereplic inconclusive
O=C(CN1C(=O)NC2(CCc3ccccc32)C1=O)NCc1ccc(Cl)cc1 (centres undefined)	none
CC12CCC(C(=O)Nc3ncc([N+](=O)[O-])s3)(OC1=O)C2(C)C (centres undefined)	Giardia kill -86 (no result: uPA surface inh)
COc1ccc(N=C2S/C(=C\c3ccc(Cl)c([N+](=O)[O-])c3)C(=O)N2CCN(C)C)cc1	uPA surface inh inconclusive, MCF10A rereplic inconclusive
COc1ccccc1N(CC(=O)Nc1ccc2c(c1)OCCO2)S(=O)(=O)c1ccc(C)cc1	none
C/C(=N\NC(=O)CC#N)c1cc2ccc(O)cc2oc1=O	MCF10A rereplic 9.2µM, SW480 rereplic 21µM
CCOc1cc(-c2sc(Nc3ccccc3)n[n+]2-c2ccc(F)cc2)ccc1OC	none
CN(C)c1ccc(/C=C2\CCCc3c2nc2ccccc2c3C(=O)O)cc1	MCF10A rereplic 18.4µM
CSc1ccc(C(=O)N2CCc3ccc(NC(=O)c4ccccn4)cc3C2)cc1	MCF10A rereplic inconclusive, SW480 rereplic inconclusive
Cc1c(C(=O)C(=O)N2CC=C(c3ccccc3)CC2)c2ccccc2n1C	MCF10A rereplic 2.3µM, SW480 rereplic 7.3µM
CCOC(=O)C(C(=O)OCC)C(Nc1ccccc1)c1ccccc1 (centres undefined)	MCF10A rereplic 21µM
Cc1ccsc1C(C(=O)NCc1ccccc1)N(C(=O)c1csnn1)c1ccccc1 (centres undefined)	none
Cc1ccc(Oc2nc3ccccn3c(=O)c2/C=C(\C#N)C(=O)NC2CCS(=O)(=O)C2)cc1 (centres undefined)	MCF10A rereplic 8.2µM, SW480 rereplic inconclusive
N/C(=N\OC(=O)c1ccc(Cl)c(Cl)c1)c1ccccn1	none (no result: uPA surface inh)
O=C(OCCOCCN=C1NS(=O)(=O)c2ccccc21)c1ccccc1Br	none
O=C(O)c1cccc2cccc(-c3c4ccc(=O)c(O)c-4oc4c(O)c(O)ccc34)c12	none
O=C(O)COc1ccccc1/C=N/NC(=O)/C(=C\c1ccc2c(c1)OCO2)NC(=O)c1ccccc1	MCF10A rereplic 18µM
Nc1c(C(=O)NCc2ccco2)c2nc3ccccc3nc2n1CCc1ccccc1F	MCF10A rereplic 2.59µM, SW480 rereplic 5.8µM
CC(=O)OC(C)(C)/C=C/C(=O)[C@](C)(O)C1[C@H](O)C[C@@]2(C)C3CC=C4C(C=C(O[C@@H]5O[C@H](CO)[C@@H](O)[C@H](O)[C@H]5O)C(=O)C4(C)C)[C@]3(C)C(=O)C[C@]12C (some centres undefined)	uPA surface inh inconclusive, MCF10A rereplic 5.2µM, SW480 rereplic 0.92µM
COc1ccc(N2C(=O)CC(Sc3ncn[nH]3)C2=O)c(OC)c1 (centres undefined)	MCF10A rereplic 2.31µM, SW480 rereplic 7.31µM
CC(C)c1ccc(O)c(NC(=S)NC(=O)c2cccnc2)c1	MCF10A rereplic inconclusive
CCCc1ccc(OCc2ccc(C(=O)N3CCN(c4ccccn4)CC3)o2)c(OC)c1	MCF10A rereplic 9.2µM
COC(=O)c1ccc(CSC2=NC[C@@H]3[C@@H]4C(=O)N(Cc5ccccc5)C(=O)[C@@H]4[C@](C)(C(=O)OC)N23)cc1	none
COc1ccccc1-n1nnnc1SCC(=O)N1CCCC1=O	none
CCOc1ccc(C(=O)Nc2cnn(Cc3ccc(Cl)c(Cl)c3)c2)cc1	MCF10A rereplic 0.651µM (no result: uPA surface inh)
COc1cccc(CCNC(=O)CCc2nnc(Cc3cc(OC)ccc3OC)o2)c1	none
O=C(Nc1ccc(Br)c(C(F)(F)F)c1)c1ccc(C(F)(F)F)cc1	MCF10A rereplic 15µM, SW480 rereplic inconclusive
COc1ccc(-c2nc3ccc(NC(C)=O)cc3c(=O)n2Cc2ccccc2)cc1COc1ccc(NC(C)=O)cc1	none (no result: uPA surface inh, MCF10A rereplic, SW480 rereplic)
COc1ccc(S(=O)(=O)N2c3cc(Cl)ccc3Oc3nc4ccccc4nc32)cc1	MCF10A rereplic 1.03µM, SW480 rereplic 2.06µM
O=C/C(=C\Nc1ccc(S(=O)(=O)CCO)cc1)c1nc2cc(Cl)ccc2o1	MCF10A rereplic 23µM, SW480 rereplic inconclusive
Cc1nnc(SCC(=O)NC2CCCC2)n1C(C)C	none
CC(C)(C)C(=O)Nc1ccc2c(c1)C(=O)C(=O)c1ccccc1-2	none (no result: uPA surface inh, MCF10A rereplic, SW480 rereplic)
CCOc1cc(/C=C2\CN(CC)C/C(=C\c3ccc(O)c(OCC)c3)C2=O)ccc1O	MCF10A rereplic inconclusive, SW480 rereplic inconclusive, Giardia kill inconclusive
CCOC(=O)C1=CN(CC)CCC1=O	none
Cc1c(Cl)cccc1NC(=S)NCCc1ccccn1	MCF10A rereplic inconclusive
COc1ccc(-c2nc3n(c(=O)c2C#N)CCS3)cc1	none
COc1ccc(C(=O)/C=C2\C(=O)Nc3ccc(Br)cc32)cc1	MCF10A rereplic 7.3µM, SW480 rereplic inconclusive
Cc1ccc(C(=O)/C=C\C(=O)c2ccc(C)cc2)cc1	MCF10A rereplic inconclusive, SW480 rereplic inconclusive
O=C(c1cnc(-c2ccccc2)s1)c1ccc(Cl)cc1Cl	none (no result: uPA surface inh)
CCOc1ccc(NC(=O)COC(=O)CC2CC3CCC2C3)cc1 (centres undefined)	none
COc1ccc2nc(NC(=O)c3ccccc3O)sc2c1	uPA surface inh inconclusive, MCF10A rereplic 21µM, SW480 rereplic inconclusive, Giardia kill inconclusive
COC(=O)CCC(=O)Nc1sc(C)c(C)c1C(N)=O	none
Cc1cc(NCc2ccccn2)n2ncc(-c3ccccc3)c2n1	SW480 rereplic 0.82µM
COc1cc(OC)c(OC)cc1/C=C/C(=O)c1ccc(NS(=O)(=O)c2ccc(C)cc2)cc1	MCF10A rereplic 5.8µM, SW480 rereplic inconclusive
